# Results taken from ChEMBL document CHEMBL1961873, “Compounds: GSK PKIS; Assays: Nanosyn kinase panel” (2012).
# Columns and labels:
# [1] = target: T1, Serine/threonine-protein kinase Nek9 (Homo sapiens) (UniProt Q8TD19); conditions: at 1 µM;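 also: each value is a mean percent inhibition of NEK9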
# T1 sequence (whole entry): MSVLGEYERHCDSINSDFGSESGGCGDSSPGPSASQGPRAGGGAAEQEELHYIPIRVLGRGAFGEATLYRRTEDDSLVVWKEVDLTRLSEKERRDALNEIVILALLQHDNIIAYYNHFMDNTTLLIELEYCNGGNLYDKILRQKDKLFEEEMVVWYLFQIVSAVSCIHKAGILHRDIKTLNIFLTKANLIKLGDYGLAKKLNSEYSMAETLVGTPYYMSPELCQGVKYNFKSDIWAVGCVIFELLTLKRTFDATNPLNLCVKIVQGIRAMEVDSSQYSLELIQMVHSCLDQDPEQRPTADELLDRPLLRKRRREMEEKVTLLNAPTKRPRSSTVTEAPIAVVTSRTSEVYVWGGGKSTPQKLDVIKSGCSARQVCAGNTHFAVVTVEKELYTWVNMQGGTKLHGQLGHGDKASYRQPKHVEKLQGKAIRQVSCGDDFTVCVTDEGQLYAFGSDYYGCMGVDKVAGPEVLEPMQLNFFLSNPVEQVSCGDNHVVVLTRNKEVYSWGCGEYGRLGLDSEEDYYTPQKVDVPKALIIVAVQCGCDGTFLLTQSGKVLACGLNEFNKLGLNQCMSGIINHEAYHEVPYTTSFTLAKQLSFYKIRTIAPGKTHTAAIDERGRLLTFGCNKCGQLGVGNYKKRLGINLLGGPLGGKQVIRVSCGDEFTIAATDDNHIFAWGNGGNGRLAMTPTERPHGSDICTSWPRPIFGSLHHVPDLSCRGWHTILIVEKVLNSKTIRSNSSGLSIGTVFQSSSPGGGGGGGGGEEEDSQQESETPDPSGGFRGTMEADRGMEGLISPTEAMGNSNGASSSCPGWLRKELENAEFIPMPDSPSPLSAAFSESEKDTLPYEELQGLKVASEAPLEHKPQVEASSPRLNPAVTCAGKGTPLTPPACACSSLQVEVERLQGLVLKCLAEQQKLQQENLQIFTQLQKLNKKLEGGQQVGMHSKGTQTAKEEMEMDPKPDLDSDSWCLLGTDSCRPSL
# [2] = target: Serine/threonine-protein kinase PLK1 (Homo sapiens) (UniProt P53350); conditions: at 0.1 µM
# Chain of Serine/threonine-protein kinase PLK1 (Homo sapiens) (P53350 whole entry): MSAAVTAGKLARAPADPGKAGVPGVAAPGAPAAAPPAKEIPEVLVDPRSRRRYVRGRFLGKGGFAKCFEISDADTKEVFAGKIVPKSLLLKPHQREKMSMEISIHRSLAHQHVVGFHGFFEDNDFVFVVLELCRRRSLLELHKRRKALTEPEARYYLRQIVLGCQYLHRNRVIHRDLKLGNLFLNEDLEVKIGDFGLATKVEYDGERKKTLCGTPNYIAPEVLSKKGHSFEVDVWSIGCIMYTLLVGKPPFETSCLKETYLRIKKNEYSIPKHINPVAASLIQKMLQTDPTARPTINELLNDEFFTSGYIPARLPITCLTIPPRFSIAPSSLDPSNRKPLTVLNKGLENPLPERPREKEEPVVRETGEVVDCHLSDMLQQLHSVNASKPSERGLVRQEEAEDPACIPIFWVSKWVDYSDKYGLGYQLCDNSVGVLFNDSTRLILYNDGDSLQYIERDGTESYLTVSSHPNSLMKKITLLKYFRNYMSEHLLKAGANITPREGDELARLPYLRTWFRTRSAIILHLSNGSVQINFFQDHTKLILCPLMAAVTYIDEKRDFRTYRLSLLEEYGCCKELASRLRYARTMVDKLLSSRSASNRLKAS
# [3] = target: Serine/threonine-protein kinase PLK1 (Homo sapiens) (UniProt P53350); conditions: at 1 µM
# [4] = target: T2, Dual specificity protein kinase TTK (Homo sapiens) (UniProt P33981); conditions: at 0.1 µM
# T2 sequence (whole entry): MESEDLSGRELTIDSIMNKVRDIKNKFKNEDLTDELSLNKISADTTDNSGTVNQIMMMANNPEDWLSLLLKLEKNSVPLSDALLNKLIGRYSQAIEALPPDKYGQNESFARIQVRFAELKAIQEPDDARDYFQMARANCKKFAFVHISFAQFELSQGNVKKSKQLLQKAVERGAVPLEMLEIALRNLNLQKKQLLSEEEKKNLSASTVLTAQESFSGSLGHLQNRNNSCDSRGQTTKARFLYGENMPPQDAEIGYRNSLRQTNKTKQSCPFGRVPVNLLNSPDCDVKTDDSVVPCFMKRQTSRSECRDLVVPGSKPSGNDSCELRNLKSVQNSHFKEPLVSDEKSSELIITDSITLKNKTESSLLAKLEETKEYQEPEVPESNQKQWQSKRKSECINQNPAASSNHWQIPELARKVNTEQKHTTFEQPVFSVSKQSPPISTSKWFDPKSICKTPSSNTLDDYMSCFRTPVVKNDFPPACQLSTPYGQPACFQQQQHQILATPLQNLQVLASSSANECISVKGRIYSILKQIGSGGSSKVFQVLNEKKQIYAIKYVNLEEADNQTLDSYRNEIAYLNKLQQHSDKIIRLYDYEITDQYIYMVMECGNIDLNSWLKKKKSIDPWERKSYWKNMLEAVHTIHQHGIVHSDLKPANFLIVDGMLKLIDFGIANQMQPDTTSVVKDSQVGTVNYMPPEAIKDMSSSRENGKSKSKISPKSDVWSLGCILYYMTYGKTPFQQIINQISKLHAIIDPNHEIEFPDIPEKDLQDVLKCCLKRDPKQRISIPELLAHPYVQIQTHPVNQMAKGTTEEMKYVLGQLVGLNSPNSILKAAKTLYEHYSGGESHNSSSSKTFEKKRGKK
# [5] = test system: T3, Receptor-type tyrosine-protein kinase FLT3 (Homo sapiens), P36888 [D835Y]; conditions: at 1 µM
# T3 sequence (whole entry): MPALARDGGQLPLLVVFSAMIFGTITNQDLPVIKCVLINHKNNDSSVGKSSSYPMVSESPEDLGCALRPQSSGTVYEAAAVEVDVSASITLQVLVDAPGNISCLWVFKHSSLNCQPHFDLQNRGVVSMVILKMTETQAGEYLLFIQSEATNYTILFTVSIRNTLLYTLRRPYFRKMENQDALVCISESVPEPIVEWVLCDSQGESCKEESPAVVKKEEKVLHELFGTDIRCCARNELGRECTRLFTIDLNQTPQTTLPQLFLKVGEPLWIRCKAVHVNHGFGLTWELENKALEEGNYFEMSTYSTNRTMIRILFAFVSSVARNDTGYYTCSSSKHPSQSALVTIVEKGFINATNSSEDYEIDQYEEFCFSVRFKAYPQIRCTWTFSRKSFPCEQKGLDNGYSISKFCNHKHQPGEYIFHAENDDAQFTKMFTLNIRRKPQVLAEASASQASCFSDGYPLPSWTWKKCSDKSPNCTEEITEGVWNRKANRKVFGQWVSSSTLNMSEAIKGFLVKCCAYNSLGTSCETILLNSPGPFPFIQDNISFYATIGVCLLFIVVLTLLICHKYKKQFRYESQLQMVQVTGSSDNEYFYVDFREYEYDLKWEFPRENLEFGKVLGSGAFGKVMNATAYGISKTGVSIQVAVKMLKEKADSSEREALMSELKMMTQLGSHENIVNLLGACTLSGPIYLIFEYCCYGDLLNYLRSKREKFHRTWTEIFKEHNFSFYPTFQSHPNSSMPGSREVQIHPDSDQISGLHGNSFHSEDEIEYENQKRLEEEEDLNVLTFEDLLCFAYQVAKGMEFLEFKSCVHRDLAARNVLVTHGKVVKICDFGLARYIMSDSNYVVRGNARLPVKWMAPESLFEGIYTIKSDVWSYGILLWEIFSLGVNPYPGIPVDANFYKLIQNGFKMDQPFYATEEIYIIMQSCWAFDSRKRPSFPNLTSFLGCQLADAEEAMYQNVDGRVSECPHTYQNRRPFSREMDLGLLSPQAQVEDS
# [6] = target: Vascular endothelial growth factor receptor 3 (Homo sapiens) (UniProt P35916); conditions: at 1 µM
# Chain of Vascular endothelial growth factor receptor 3 (Homo sapiens) (P35916 whole entry): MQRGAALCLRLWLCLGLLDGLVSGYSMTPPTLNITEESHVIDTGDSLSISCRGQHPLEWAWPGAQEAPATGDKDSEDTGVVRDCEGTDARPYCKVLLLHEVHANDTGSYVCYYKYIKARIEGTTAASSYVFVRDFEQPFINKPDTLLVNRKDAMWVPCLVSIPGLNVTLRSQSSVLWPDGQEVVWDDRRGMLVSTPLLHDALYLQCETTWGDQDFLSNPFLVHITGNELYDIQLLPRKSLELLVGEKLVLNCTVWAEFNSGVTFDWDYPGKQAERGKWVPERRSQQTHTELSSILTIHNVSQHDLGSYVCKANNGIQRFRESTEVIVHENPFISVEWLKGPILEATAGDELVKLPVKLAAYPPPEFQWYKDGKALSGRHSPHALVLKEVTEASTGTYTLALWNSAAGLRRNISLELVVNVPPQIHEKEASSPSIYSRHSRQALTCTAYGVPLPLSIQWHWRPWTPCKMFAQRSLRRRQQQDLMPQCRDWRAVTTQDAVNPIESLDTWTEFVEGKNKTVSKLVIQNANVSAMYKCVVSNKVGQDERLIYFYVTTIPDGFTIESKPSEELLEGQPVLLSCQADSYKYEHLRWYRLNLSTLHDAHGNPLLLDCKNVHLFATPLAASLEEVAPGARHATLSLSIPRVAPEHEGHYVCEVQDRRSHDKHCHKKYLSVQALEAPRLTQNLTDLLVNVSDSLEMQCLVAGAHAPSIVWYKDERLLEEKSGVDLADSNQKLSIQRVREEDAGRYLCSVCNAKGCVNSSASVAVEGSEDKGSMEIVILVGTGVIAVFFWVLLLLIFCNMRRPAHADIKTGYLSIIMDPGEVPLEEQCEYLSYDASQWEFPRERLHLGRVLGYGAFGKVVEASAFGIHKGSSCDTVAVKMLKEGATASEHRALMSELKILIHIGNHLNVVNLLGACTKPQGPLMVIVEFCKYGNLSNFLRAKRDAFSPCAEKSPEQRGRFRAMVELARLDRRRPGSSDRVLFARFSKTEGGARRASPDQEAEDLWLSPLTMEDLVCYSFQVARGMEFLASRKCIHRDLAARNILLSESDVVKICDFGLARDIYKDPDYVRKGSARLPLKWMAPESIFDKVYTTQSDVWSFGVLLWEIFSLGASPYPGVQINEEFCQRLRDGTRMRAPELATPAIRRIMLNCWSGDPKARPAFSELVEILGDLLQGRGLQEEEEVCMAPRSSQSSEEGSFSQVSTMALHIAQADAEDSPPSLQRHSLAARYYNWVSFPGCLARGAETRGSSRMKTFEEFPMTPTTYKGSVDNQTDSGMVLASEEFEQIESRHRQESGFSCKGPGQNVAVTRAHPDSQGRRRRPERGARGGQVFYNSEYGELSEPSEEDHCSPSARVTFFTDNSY
# [7] = target: Macrophage colony-stimulating factor 1 receptor (Homo sapiens) (UniProt P07333); conditions: at 0.1 µM
# Chain of Macrophage colony-stimulating factor 1 receptor (Homo sapiens) (P07333 whole entry): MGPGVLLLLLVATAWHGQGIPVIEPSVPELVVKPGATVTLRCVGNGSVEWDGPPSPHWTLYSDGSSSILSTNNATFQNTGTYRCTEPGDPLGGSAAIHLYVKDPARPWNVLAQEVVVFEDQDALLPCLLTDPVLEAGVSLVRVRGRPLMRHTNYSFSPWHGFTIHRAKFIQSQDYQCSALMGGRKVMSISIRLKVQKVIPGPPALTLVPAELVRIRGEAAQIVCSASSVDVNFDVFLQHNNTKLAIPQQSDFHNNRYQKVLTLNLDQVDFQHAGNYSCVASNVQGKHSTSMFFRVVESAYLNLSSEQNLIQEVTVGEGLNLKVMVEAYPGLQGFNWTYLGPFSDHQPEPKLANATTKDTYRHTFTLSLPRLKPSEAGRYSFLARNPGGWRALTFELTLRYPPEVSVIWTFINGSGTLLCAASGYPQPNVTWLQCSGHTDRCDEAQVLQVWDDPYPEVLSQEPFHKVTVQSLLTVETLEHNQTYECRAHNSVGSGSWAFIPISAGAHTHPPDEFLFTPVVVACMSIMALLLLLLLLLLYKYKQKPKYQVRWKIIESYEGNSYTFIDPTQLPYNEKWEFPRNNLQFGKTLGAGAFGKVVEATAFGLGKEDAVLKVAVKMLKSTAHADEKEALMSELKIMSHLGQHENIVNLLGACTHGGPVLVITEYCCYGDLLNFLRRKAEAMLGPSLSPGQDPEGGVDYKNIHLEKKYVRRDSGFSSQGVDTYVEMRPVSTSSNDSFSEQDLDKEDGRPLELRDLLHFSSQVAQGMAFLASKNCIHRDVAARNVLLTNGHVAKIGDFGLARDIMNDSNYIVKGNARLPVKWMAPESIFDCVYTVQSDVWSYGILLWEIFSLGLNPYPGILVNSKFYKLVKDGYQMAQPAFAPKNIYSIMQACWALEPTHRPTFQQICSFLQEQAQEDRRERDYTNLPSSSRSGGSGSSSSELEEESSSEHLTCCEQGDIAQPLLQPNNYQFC
# [8] = target: Macrophage colony-stimulating factor 1 receptor (Homo sapiens) (UniProt P07333); conditions: at 1 µM
# [9] = target: Tyrosine-protein kinase Fyn (Homo sapiens) (UniProt P06241); conditions: at 0.1 µM
# Chain of Tyrosine-protein kinase Fyn (Homo sapiens) (P06241 2-537 limits assumed): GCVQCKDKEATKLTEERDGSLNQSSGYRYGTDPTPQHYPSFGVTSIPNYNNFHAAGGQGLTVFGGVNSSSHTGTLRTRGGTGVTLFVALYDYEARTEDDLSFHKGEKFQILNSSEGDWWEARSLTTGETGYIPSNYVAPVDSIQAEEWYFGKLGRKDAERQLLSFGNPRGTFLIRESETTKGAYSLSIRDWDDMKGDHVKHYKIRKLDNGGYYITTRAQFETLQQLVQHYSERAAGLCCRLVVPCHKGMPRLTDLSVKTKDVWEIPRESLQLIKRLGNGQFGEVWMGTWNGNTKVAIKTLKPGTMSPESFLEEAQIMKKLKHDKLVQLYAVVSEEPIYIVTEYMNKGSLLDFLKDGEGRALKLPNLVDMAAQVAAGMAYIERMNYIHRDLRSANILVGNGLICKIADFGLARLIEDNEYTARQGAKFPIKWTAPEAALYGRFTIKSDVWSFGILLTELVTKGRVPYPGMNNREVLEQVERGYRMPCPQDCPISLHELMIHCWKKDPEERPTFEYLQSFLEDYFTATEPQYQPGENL
# [10] = target: Vascular endothelial growth factor receptor 3 (Homo sapiens) (UniProt P35916); conditions: at 0.1 µM
Structure (SMILES),inhibition [1] [%],inhibition [2] [%],inhibition [3] [%],inhibition [4] [%],inhibition [5] [%],inhibition [6] [%],inhibition [7] [%],inhibition [8] [%],inhibition [9] [%],inhibition [10] [%]
CNC(=O)c1cncc(/C=C/c2c(C)cccc2C)c1,2.51,1.18,0.2,1.49,5.46,-8.92,12,44.4,0.61,–
COc1ccc2ncn(-c3cc(O[C@H](C)c4ccccc4Cl)c(C(N)=O)s3)c2c1,83.7,–,–,6.36,2.74,4.48,3.05,14.4,-4.31,-5.28
COc1cc(Nc2ncc(-c3ccccc3)o2)cc(OC)c1OC,8.49,-0.55,2.1,5.82,63.1,36.7,20.1,57.6,6.4,7.69
C[C@@H](Oc1cc(-n2cnc3ccc(OC4CCN(C)CC4)cc32)sc1C(N)=O)c1ccccc1Cl,97.2,–,–,6.06,12.2,13.8,3.34,16.3,-3.18,-3.01
COc1cc(N2CCN(C(C)C)CC2)ccc1Nc1nc(Nc2ccc(F)cc2C(=O)NC[C@@H](O)CO)c2cc[nH]c2n1,15.3,9.77,38,74,–,–,1.22,0.02,0.03,-9.16
COc1cc(Nc2ncc3c(C)nc(-c4cccc(Oc5ccccc5)c4)n3n2)cc(OC)c1OC,81.4,–,–,3.03,20.2,0.93,1.83,22.3,1.2,-1.15
Fc1ccc(-c2c(-c3ccncc3)nc3n2CCS3)cc1,4.81,2.99,2.94,5.74,-4.22,–,1.54,1.37,-3.03,-5.59
Cc1nnc(-c2ccc(C)c(-c3ccc(C(=O)NCc4ccc(Cl)cc4)cc3)c2)o1,11.6,3.2,4.52,11.7,-0.11,–,2.43,0.83,-2.42,-5.22
CCS(=O)(=O)c1ccc(OC)c(Nc2ncc(-c3ccccc3Cl)o2)c1,6.89,0.86,3.51,–,17.4,29.9,9.53,40.3,2.29,7.55
COc1cccc(-n2cnc3c(N/N=C/c4ccncc4)ncnc32)c1,5.21,-1.9,-0.54,0.25,9.6,-4.88,4.43,24.9,-0.06,–
NS(=O)(=O)c1ccc(N/N=C2\C(=O)Nc3ccc(-c4cnco4)cc32)cc1,7.27,3.71,3.38,15.1,73.1,25.8,4.76,27.8,-0.9,-4.32
c1ccc(-c2n[nH]cc2-c2ccnc(-c3ccc(OCCN4CCOCC4)cc3)c2)nc1,–,-1.38,-1.28,-2.01,1.73,8.44,2.4,8.98,-0.84,-0.95
Cc1ccc(C(=O)NC(C)C)cc1-c1ccc(C(=O)NCC2CC2)cc1,4.93,-2.88,0.01,-5.71,5.33,2.58,-3.16,0.94,-0.23,1.2
CN(C)CCCNc1nccc(-c2c(-c3ccc(F)cc3)nn3cc(C(F)(F)F)ccc23)n1,0.61,2.56,2.23,2.37,2.47,-6.61,2.1,2.47,-2.36,–
NCc1ccc(-n2c(-c3nonc3N)nc3cnccc32)cc1,6.1,3.75,3.27,19.4,6.04,7.01,12.5,49.6,1.24,6.13
NS(=O)(=O)c1ccc(N/N=C2\C(=O)Nc3ccc(C(=O)NCCCn4ccnc4)cc32)cc1,19,6.29,4.25,37.3,32.9,26.7,2.86,6.33,2.07,4.15
CN1CCN(CCCNc2nc3ccc(Oc4ccc(NC(=O)Nc5cc(C(F)(F)F)ccc5F)cc4)cc3[nH]2)CC1,-1.83,1.78,0.98,1.87,1.66,-0.49,3.57,17.3,-4.47,–

Structure (SMILES),inhibition [1] [%],inhibition [2] [%],inhibition [3] [%],inhibition [4] [%],inhibition [5] [%],inhibition [6] [%],inhibition [7] [%],inhibition [8] [%],inhibition [9] [%],inhibition [10] [%]
O=C(NCC1CC1)c1ccc(-c2cccc(C(=O)NC3CC3)c2)cc1,-2.12,1.33,-0.14,2.34,4.69,1.97,1.67,5.35,1.58,1.32
C[C@@H](Oc1cc(-n2cnc3ccc(OCC4CCN(C)CC4)cc32)sc1C(N)=O)c1ccccc1Cl,89.7,–,–,93.6,11.7,23.9,4.53,17.9,4.31,5.35
O=C1Nc2ccc(I)cc2C1=Cc1cc(Br)c(O)c(Br)c1,7.24,5.57,9.77,10.4,2.02,-3.58,4.92,5.58,3,0.19
NC(=O)Cc1ccccc1Oc1nccc(-c2c(-c3ccc(F)cc3)ncn2C2CCNCC2)n1,1.22,3.44,2.54,5.28,1.28,-0.28,0.18,1.47,2.4,1.36
C#Cc1cccc(Nc2ncnc3ccc(OCCCCNCCS(C)(=O)=O)cc23)c1,10.2,2.94,2.68,9.49,1.41,–,4.11,2.93,-1.92,-5.89
c1ccc(Oc2ccc(Nc3ncc(-c4ccccc4)o3)cc2)cc1,2.53,1.36,1.6,2.58,1.21,1.93,–,2.76,0.57,3.08
COc1cc2ncn(-c3cc(OCCc4ccccc4)c(C(N)=O)s3)c2cc1OC,6.63,–,–,1.17,1.07,21,-0.81,4.7,2.91,1.49
Cc1ccc(NC(=O)c2ccoc2)cc1-c1ccc(C(=O)NCC2CC2)cc1,4.64,2.06,-0.9,4.04,5.74,6.22,-2.68,2.71,0.65,0.17
COc1cc(C)c(N(C)C(=O)CN(C)C)cc1Nc1nc(Nc2cccc(F)c2C(N)=O)c2cc[nH]c2n1,3.64,2.25,2.83,4.16,2.97,–,-0.28,4.04,-3.95,–
Fc1ccc(-c2nc3n(c2-c2ccncc2)CCS3)cc1,6.52,3.85,4.09,6.93,-0.91,–,0.95,1.38,0.03,-8.43
CN(C)CCOc1ccc(-c2cc(-c3ccc4c(c3)CCC4=NO)c(-c3ccncc3)o2)cc1,-0.58,1.65,-0.86,1.31,-3.1,-0.94,-3.24,-0.1,1.29,-0.84
CN(C)c1ccc2c(c1)/C(=C/Nc1ccc(S(N)(=O)=O)cc1)C(=O)N2,4.93,2.05,2.41,5.45,33.6,55,4.82,18.8,2.68,–
COc1ccc2cc(-c3c(-c4ccncc4)nc(-c4ccc([S+](C)[O-])cc4C)n3C)ccc2c1 (configuration not stated),-2.02,-0.27,-0.2,-1.41,4.56,9.41,–,–,1.51,2.68
COc1cc2ncn(-c3cc(OCc4cccs4)c(C(N)=O)s3)c2cc1OC,28.4,–,–,4.76,1.62,34.7,1.28,11.7,-2.3,-6.1
Fc1ccc(-c2ncn(C3CCNCC3)c2-c2ccnc(Oc3ccc(Oc4ccccc4)cc3)n2)cc1,4.8,4.45,6.8,6.67,-1.89,1.1,2.27,3.02,2.65,3.28
COc1cc(Nc2ncc3c(C)nc(-c4cccc(C(F)(F)F)c4)n3n2)cc(OC)c1OC,86.1,–,–,8.36,35.8,2.6,32.9,79.8,6.79,-1.5
CCS(=O)(=O)c1ccc(OC)c(Nc2ncc(-c3cccc(-c4ccccc4F)c3)o2)c1,-0.99,20.4,–,0.9,45,82.8,4.55,27.2,47.1,41
